PubChem BioAssay (Tox21)
“And” between values parts separate entries of the source, which are not always exact repeats. Equal entries are not always repeated. Records with an inconclusive call do not appear. Values without a mark were called inactive. The source made the active and inactive calls. Calls come from the whole dose curve; as a rule, active = well fitted cell-killing curve with a large enough effect in the repeat runs; inconclusive = weak or mixed curves, or effect the other way; inactive = no such curve, though single readings can be large or run the other way.

test: qHTS assay to identify small molecule antagonists of the thyroid receptor (TR) signaling pathway - cell viability counter screen (AID 743064); details: GH3.TRE-Luc viability, CellTiter-Fluor, 24 h; series mostly up to 70.3 µM; activity change, negative = cytotoxic: at the top concentration; note: nearly all actives have a fitted effect of over 50% in size
Source text: National Center for Advancing Translational Sciences [NCATS]
NIH Chemical Genomics Center [NCGC]
U.S. Environmental Protection Agency [EPA]
National Institutes of Environmental Health Sciences [NIEHS]
National Toxicology Program [NTP]
U.S. Food and Drug Administration [FDA]
Thyroid receptor (TR), a nuclear hormone receptor, plays an important role in development, proliferation, differentiation, metabolism, brain function, and cardiovascular system. […] To profile the Tox21 10K compound library in TR signaling, a cell-based GH3-TRE-Luc assay (GH3.TRE-Luc cell line, developed by the laboratory of Dr. Albertinka J. Murk, Wageningen University) was used to measure the inhibition of TR. GH3 (rat pituitary tumor) cells stably expressing a TR activity sensor consisting of two TR response elements and a luciferase reporter gene. The cytotoxicity of the Tox21 compound library against the GH3.TRE-Luc cell line was tested in parallel by measuring the cell viability using CellTiter-Fluor assay (Promega, Madison, WI) in the same wells.
Tox21 Assay Protocol Summary:
GH3.TRE-Luc cells were dispensed at 1500 cells/4 uL/well into 1536-well white solid bottom plates using a Multidrop Combi dispenser (Thermo Fisher Scientific Inc., Waltham, MA). After the assay plates were incubated at 37 C for 4 hours, 23 nL of library compound or DMSO controls was transferred to the assay plates by a pintool station (Kalypsys, San Diego, CA), followed by addition of 1 ul of T3 (1 nM, final concentration in the wells) to stimulate TR transactivation. The assay plates were incubated at 37 C for 23.5 h, and then 1 uL of CellTiter-Fluor reagent (Promega, Madision, WI) of measuring cytotoxicity was added to each well using a Bioraptr Flying Reagent Dispenser (FRD) workstation (Beckman Coulter, Indianapolis, IN, USA). The plates were incubated at 37C and 5% CO2 for additional 30 min, and fluorescence intensity was measured by a ViewLux plate reader (PerkinElmer, Shelton, CT).
% is set by controls: 0 for no effect and ±100 for the full control effect; potency is the fitted concentration of half-maximal effect.

SMILES	Potency	activity change, negative = cytotoxic
O=C(Nc1ccccc1)c1cc(Cl)ccc1O	10.9 µM (active)	–
C[C@H](O)CN(C)C	–	4.18%
C/C=C/C1=C(C(=O)O)N2C(=O)[C@@H](NC(=O)[C@H](N)c3ccc(O)cc3)[C@H]2SC1	–	27.5%
CCN(CC)C(=O)[C@]1(c2ccccc2)C[C@@H]1CN	–	20.1%
N[C@H](C(=O)O)[C@@H]1CC(Cl)=NO1	5.96 µM (active)	–
CCN(CC)C(=O)c1cccnc1	–	18.2%
CCCCCCCCCCCCCCCC(=O)OC[C@H](COP(=O)([O-])OCC[N+](C)(C)C)OC(=O)CCCCCCCCCCCCCCC	–	24.8%
CCN(CC)CC#CCOC(=O)C(O)(c1ccccc1)C1CCCCC1 (stereo not given)	13.3 µM (active)	–
CC(C)c1ccc2sc3ccccc3c(=O)c2c1	–	1.39%
CCCCC/C=C\C=C\C(=O)OCC	31.9 µM (active)	–
CN(Cc1ccccc1)Cc1ccccc1	–	15.6%
O=C1OC(O)C(C(Cl)Cl)=C1Cl (stereo not given)	31.6 µM (active)	–
CC[C@@]1([C@@H]2O[C@@H]([C@H]3O[C@@](O)(CO)[C@H](C)C[C@@H]3C)C[C@@H]2C)CC[C@H]([C@]2(C)CC[C@]3(C[C@H](O)[C@@H](C)[C@@H]([C@@H](C)[C@@H](OC)[C@H](C)C(=O)O)O3)O2)O1 (stereo in doubt)	596 nM (active) and 376 nM (active)	–
CCCCCCCCCCCCCC(=O)OCC(COP(=O)([O-])OCC[N+](C)(C)C)OC(=O)CCCCCCCCCCCCC (stereo not given)	–	13.2%
CSCCC(N)C(=O)O (stereo not given)	–	23.9%
C[C@@H]1O[C@@H](OC[C@H]2O[C@@H](Oc3c(-c4ccc(OCCO)c(OCCO)c4)oc4cc(OCCO)cc(O)c4c3=O)[C@H](O)[C@@H](O)[C@@H]2O)[C@H](O)[C@H](O)[C@H]1O	–	18.5%
NCc1cccc(C2CCN(C(=O)c3ccc(C#Cc4ccccc4F)o3)CC2)c1	7.7 µM (active)	–
CN[C@H](CC(C)C)C(=O)N[C@H]1C(=O)N[C@@H](CC(N)=O)C(=O)N[C@H]2C(=O)N[C@H]3C(=O)N[C@H](C(=O)N[C@@H](C(=O)O)c4cc(O)cc(O)c4-c4cc3ccc4O)[C@H](O)c3ccc(c(Cl)c3)Oc3cc2cc(c3O[C@@H]2O[C@H](CO)[C@@H](O)[C@H](O)[C@H]2O[C@H]2C[C@](C)(N)C(O)[C@H](C)O2)Oc2ccc(cc2Cl)[C@H]1O (stereo not given in full)	inactive	–
COC(=O)C[C@](O)(CCCC(C)(C)O)C(=O)O[C@@H]1C(OC)=CC23CCCN2CCc2cc4c(cc2[C@H]13)OCO4 (stereo not given in full)	0.0596 µM (active)	–
C[S+](C)CCC(N)C(=O)O (stereo not given)	–	-2.75%

SMILES	Potency	activity change, negative = cytotoxic
C[N+]1(CCCCC[N+]2(C)CCCC2)CCCC1	–	15.6%
CC1CCCC(C)N1NC(=O)c1ccc(Cl)c(S(N)(=O)=O)c1 (stereo not given)	–	0.708% [at 32.5 µM]
c1ccc(-n2cnnn2)cc1	–	8.37%
C=CCc1cc(S(=O)(=O)c2ccc(O)c(CC=C)c2)ccc1O	61.1 µM (active)	–
CC(C)(S)C(=O)N[C@@H](CS)C(=O)O	inactive	–
COc1ccc(/C=C/C(=O)Nc2ccccc2C(=O)O)cc1OC	–	-3.52%
OCl	–	-9.88%
CCN(CC)CCn1c(=O)c(Cc2ccc(OC)cc2)nc2ccccc21	26.6 µM (active)	–
Cc1cccc(C)c1NC(=O)C1CCCCN1C (stereo not given)	–	-16.6%
CCOc1cc(CC(=O)N[C@@H](CC(C)C)c2ccccc2N2CCCCC2)ccc1C(=O)O	–	8.21% [at 32.5 µM]
CC(=O)NC[C@H]1CN(c2ccc(N3CCOCC3)c(F)c2)C(=O)O1	–	-7.01%
CC(C)(C)c1ccc2c(S(=O)(=O)O)c(C(C)(C)C)ccc2c1	inactive	–
C[C@@H]1C(=O)NC2=Nc3cccc(Cl)c3CN21	–	-3.91%
CN=C(N)NCCC[C@H](N)C(=O)O	inactive	–
CO[C@H]1C[C@@H]2CC[C@@H](C)[C@@](O)(O2)C(=O)C(=O)N2CCCC[C@H]2C(=O)O[C@H]([C@H](C)C[C@@H]2CC[C@@H](O)[C@H](OC)C2)CC(=O)[C@H](C)C=C(C)[C@@H](O)[C@@H](OC)C(=O)[C@H](C)C[C@H](C)/C=C/C=CC=C1C	15 µM (active) and 9.44 µM (active)	–
Cc1cc(CC(C)CC(C)(C)C)n(O)c(=O)c1 (stereo not given) (tested in a mixture with another compound)	29.8 µM (active)	–
CC1=C(/C=C/C(C)=C/C=C/C(C)=C/C=C/C=C(C)/C=C/C=C(C)/C=C/C2=C(C)CCCC2(C)C)C(C)(C)CCC1	–	19.5%
O=C(CCCN1CCN2CCCC2C1)c1ccc(F)cc1 (stereo not given)	–	-14.7%
CC(=O)Oc1cc(C(F)(F)F)ccc1C(=O)O	–	29.4% [at 32.5 µM]
O=C1CC[C@@H](C(=O)N[C@H]2C[C@@H]2c2ccccc2)N1	–	23.1%
